Test results: PubChem BioAssay (NCI)
About 83,000 compounds went through this panel and 20% of them were active in at least one assay; those are over-represented in the sample as a whole.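 Assay: single dose, 48 h. Readout: percent growth (0 = no net growth; negative = cell death). Active: <10.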 Values without a mark were called inactive. Calls of active or inactive are those of the source.

Experiments:
Experiment in all cases: NCI-60 one-dose screen, 48 h (100 = growth as untreated, 0 = no growth, -100 = all killed)
Details in all cases: 10 µM unless noted
T-47D breast = test system: T-47D breast
BT-549 breast = test system: BT-549 breast
MDA-MB-435 melanoma = test system: MDA-MB-435 melanoma
SW-620 colon = test system: SW-620 colon
MCF7 breast = test system: MCF7 breast
HCT-116 colon = test system: HCT-116 colon
HCC-2998 colon = test system: HCC-2998 colon
KM12 colon = test system: KM12 colon
MDA-MB-468 breast = test system: MDA-MB-468 breast

Row | Compound | growth (T-47D breast) | growth (BT-549 breast) | growth (MDA-MB-435 melanoma) | growth (SW-620 colon) | growth (MCF7 breast) | growth (HCT-116 colon) | growth (HCC-2998 colon) | growth (KM12 colon) | growth (MDA-MB-468 breast)
1 | CC(C)Sc1nc(NCCc2c[nH]c3ccccc23)c(C#N)c(-c2ccccc2)n1 | -9.65% (active) | 55.1% | 48.1% | -11.6% (active) | -22.5% (active) | 0.232% (active) | 4.86% (active) | 6.51% (active) | -4.09% (active)
2 | CC(C)C(C(=O)O)n1c(O)c(/C=C2/C=c3cc4c(cc3=NC2=O)OCO4)sc1=S (stereo not drawn) | 103% | 111% | 107% | 108% | 90.4% | 108% | 110% | 103% | 101%
3 | COc1cc(C2CC(c3cc(OC)c(OC)c(OC)c3)=NN2c2ccccc2)ccc1OCc1ccc(C)cc1 (stereo not drawn) | 79.9% | 103% | 97% | 94.3% | 81.3% | 80.6% | 110% | 96.9% | 92.2%
4 | COc1cc2c(c(OC)c1OC)C(=O)CC(c1cccc(NC(=O)c3cccc(NC(=O)[C@H](C)NC(=O)OC(C)(C)C)c3)c1)O2 (stereo partly drawn) | 19.8% | 36.9% | 65.6% | 86.9% | 39.3% | 41.2% | 105% | 41.2% | 58.1%
5 | COc1ccc2[nH]c(O)c(N=NC(=O)COc3ccc(NC(=O)Nc4ccccc4)cc3)c2c1 | 27.1% | -36.4% (active) | 56.9% | 38.4% | 23.7% | 29.3% | 34.9% | -46.2% (active) | 13%
6 | CC(=O)OCC1OC(OC2C(COC(C)=O)OC(n3cc(COc4ccc5ccc(=O)oc5c4)nn3)C(OC(C)=O)C2OC(C)=O)C(OC(C)=O)C(OC(C)=O)C1OC(C)=O (stereo not drawn) | 103% | 101% | 101% | 106% | 90.9% | 106% | 108% | 103% | 108%
7 | C#CCOc1cc(N(CC)CC)ccc1C(C(=O)NC(C)(C)C)N(C(=O)C1CCc2cc(F)ccc2O1)c1ccc(Br)cc1 (stereo not drawn) | 71.3% | 75% | 69.9% | 77.9% | 52.8% | 35.6% | 100% | 60.4% | 61.2%
8 | NS(=O)(=O)c1ccc(N=Nc2c(O)n(CC(=O)Nc3ccccc3)c3ccccc23)cc1 | 60.8% | 25.5% | 9.55% (active) | -17.4% (active) | 14.9% | -45.3% (active) | 12.9% | 13.9% | 36.5%
9 | CCCCCCCCc1ccc(C(=O)Nc2ccc(C)cc2C(=O)O)cc1C | 94.4% | 101% | 105% | 97.2% | 93.8% | 84% | 106% | 79.7% | 92.8%
10 | Cc1ccccc1[C@H]1C(C(=O)c2ccc(Cl)cc2)C2(N[C@@H]1c1ccccc1)C(=O)Nc1ccccc12 (stereo partly drawn) | 4.15% (active) | -66% (active) | -62.2% (active) | 0.765% (active) | -31.7% (active) | -84% (active) | -41.1% (active) | -30.8% (active) | -25.6% (active)
11 | CN(C)CCCNC(=O)c1cc(NC(=O)c2cc(NC(=O)c3ccc(/C=C/c4ccccc4)cc3)cn2C)cn1C | 54.5% | 69.2% | 58.6% | 7.42% (active) | -85.9% (active) | 0.824% (active) | 42.3% | -16.5% (active) | 37.4%
12 | Cc1cc(=O)oc2cc(OCCOc3ccc(/C=C/C(=O)Nc4ccccc4N)cc3)ccc12 | 15.3% | -49.2% (active) | 42.7% | 27.4% | 5.65% (active) | 16.1% | 37.9% | 13.7% | -45% (active)
13 | CC1(C)CC[C@]2(C(=O)Nc3ccc(F)cc3)CC[C@]3(C)C(=CCC4[C@@]5(C)C[C@@H](O)[C@H](O)[C@@](C)(CO)C5CC[C@]43C)C2C1 (stereo partly drawn) | 15.5% | 33.2% | 39.9% | 59.4% | 7.64% (active) | 17.2% | 36% | 30.1% | 7.26% (active)
14 | O=C1NC(=O)/C(=C/c2ccccc2OCc2cc3ccccc3nc2Cl)S1 | 75.3% | 78.7% | 101% | 109% | 74.3% | 108% | 114% | 85.2% | 80.6%
15 | C#CCOc1cc(N(CC)CC)ccc1C(C(=O)NC(C)(C)C)N(C(=O)C1CCc2cc(F)ccc2O1)c1ccccc1F (stereo not drawn) | 30.2% | 40.3% | 35.9% | 42.1% | 16.6% | 20.5% | 73.2% | 18.8% | 25.5%
16 | CC(=O)Oc1ccc(/C=C/C(=O)N[C@@H](Cc2ccccc2)C(O)C(=O)NCc2ccccc2)cc1OC(C)=O (stereo partly drawn) | 90.9% | 81.6% | 71.7% | 93.2% | 81.9% | 78.4% | 96.3% | 86.3% | 78.1%
17 | C=C1CCC2C3(C)COC(c4ccccc4F)OC3CCC2(C)C1CC(O)C1=CCOC1=O (stereo not drawn) | 42.1% | -18.8% (active) | 27.5% | -6.12% (active) | 15.2% | -59.4% (active) | 36.7% | 45.3% | 63.9%
18 | Cc1ccccc1[C@H]1C(C(=O)c2ccc(Cl)cc2)C2(N[C@@H]1c1ccccc1)C(=O)Nc1ccc(Cl)cc12 (stereo partly drawn) | 13% | -29.4% (active) | -35.4% (active) | -9.32% (active) | -22.3% (active) | -84.6% (active) | -54.2% (active) | -24.3% (active) | -19.1% (active)
19 | Cn1cc(-c2nnc(N)nc2-c2c[nH]c3ccc(F)cc23)c2cccnc21 | 40.7% | 34% | -21.8% (active) | 19.3% | 23.6% | 15.1% | 65.8% | 22.3% | 39.1%
20 | C#CCOc1cc(N(CC)CC)ccc1C(C(=O)NC(C)(C)C)N(C(=O)C1CCc2cc(F)ccc2O1)c1ccc(F)cc1 (stereo not drawn) | 40.3% | 50.9% | 54.4% | 58.6% | 20.2% | 27.1% | 71.9% | 25.7% | 33.2%
21 | CC(=O)Nc1ccc(-c2nc3cc(-c4ccc(O)cc4)ccc3n2C)cc1 | 50.8% | 65.6% | 50.2% | 66% | 24.7% | 29% | 58.9% | 57.8% | 58.3%
22 | C=C1CCC2C3(C)COC(c4ccc(F)cc4)OC3CCC2(C)C1C/C=C1/C(=O)OCC1O (stereo not drawn) | -16.5% (active) | -85.8% (active) | -35.5% (active) | -69.8% (active) | -30.7% (active) | -74.2% (active) | -69.7% (active) | -44.7% (active) | -50.5% (active)
23 | Cn1cc(-c2cc3nc(-c4c[nH]c5ccc(Cl)cc45)cc(N)n3n2)c2ccccc21 | -73.9% (active) | -74% (active) | -84.7% (active) | -39.3% (active) | -73.7% (active) | -88.3% (active) | -78% (active) | -70.3% (active) | -73.5% (active)
24 | O=C(Nc1ccccc1)N1CCN(c2cc(-c3cn(-c4ccccc4)nc3-c3cccc(O)c3)ccn2)CC1 | 13.1% | 67.3% | 13.7% | 87.5% | 63.3% | 65.7% | 81.8% | 39.5% | 58.7%
25 | COc1ccc(-c2ccnc(SCc3cc4cc(Cl)ccc4[nH]c3=O)n2)cc1 | 62.1% | -18.5% (active) | 68.5% | 69.1% | 73% | 26.6% | 100% | 94.7% | 54.9%
26 | COc1cc(C2CC(c3ccc(S(=O)(=O)NCCNc4nc(Nc5ccc(F)cc5)nc(N(C)C)n4)cc3)=Nc3c(N)nc(N)nc3N2)cc(OC)c1OC (stereo not drawn) | 56.2% | 62.8% | 87.1% | 96.3% | 51.1% | 82.6% | 87.5% | 95.5% | 0.318% (active)
27 | O=c1[nH]c2ccccc2cc1CSc1nccc(-c2ccc3ccccc3c2)n1 | 41.8% | 44.8% | 17.3% | 51.2% | 47% | 41.7% | 83.5% | 69.6% | -17.2% (active)
